Source: PubChem BioAssay (The Scripps Research Institute Molecular Screening Center)
hcDAF-12 act = H. contortus DAF-12 nuclear receptor activators, primary screen, cell-based, luminescence, HEK293, lit1-tk-luc reporter; HEK293 hcDAF-12 lit1-tk-luc reporter; 0% DMSO, 100% Δ7-dafachronic acid; hit rate 1.4% among 370,000; AID 652067, 2013; activation, % at 6.8 µM;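 active = activation above the mean of all tested compounds plus 3 SD, cut at about 5.5% in these data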
ssDAF-12 act = S. stercoralis DAF-12 nuclear receptor activators, primary screen, cell-based, luminescence, HEK293, GRIP1 co-expression, lit1-tk-luc; HEK293 ssDAF-12/GRIP1 lit1-tk-luc reporter; % of 3 µM dafachronic acid response; activation, % at 6.8 µM; hit rate 1% among 370,000; AID 652126, 2013;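 active = activation above the mean over all tested compounds plus 3 SD, cut at about 0.9% in these data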
SMARCA2 activ = SMARCA2 (BRM) function activators, primary screen, cell-based, luminescence, high throughput | activation, % at 9.1 µM | hit rate 1% among 370,000 | MG213 cells, MMTV-luciferase reporter, dexamethasone, overnight | AID 652017, 2013; in the data active = activation above about 7.8%
hgDAF-12 ag = H. glycines DAF-12 receptor agonists, primary screen, cell-based, luminescence, HEK293, GAL4 fusion, UAS-luciferase; activation, % at 6.8 µM; HEK293 GAL4-hgDAF12 UAS-luciferase reporter, agonist luminescence; normalized to butyrate control; hit rate 1.8% among 370,000; AID 687014, 2013;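 active = activation above a cutoff set at the mean of all screened compounds plus 3 SD, cut at about 10% in these data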
DAX1 inh = DAX1 (NR0B1) inhibitors on StAR promoter, primary screen, cell-based, luminescence, SF-1 (NR5A1), full-length DAX-1; AID 652010, 2013; HEK293T StAR-luciferase reporter, SF-1/DAX-1 repression relief; inhibition, % at 6.8 µM; hit rate 1.1% among 370,000;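 active = inhibition above the mean over all tested compounds plus 3 SD, cut at about 3.6% in these data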;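 also: higher inhibition means more luminescence from relief of DAX-1 repression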
LXR ag = LXR agonists, Gal4 luciferase reporter, confirmation, counter-screen for hcDAF-12 agonist project, cell-based, luminescence, HEK293, H. contortus campaign. shares compounds with hcDAF-12 act. HEK293 Gal4-LXR tk-luc reporter, 24 h; normalized: DMSO 0%, positive control 100%. activation, % at 6.8 µM. 3,400 tested, under 10 active. AID 743027, 2013;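 active = mean percent activation of the reporter above a cutoff set as the average over tested compounds plus their standard deviation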
Target sequence (P55055 whole entry, looked up, the tested form may be a part): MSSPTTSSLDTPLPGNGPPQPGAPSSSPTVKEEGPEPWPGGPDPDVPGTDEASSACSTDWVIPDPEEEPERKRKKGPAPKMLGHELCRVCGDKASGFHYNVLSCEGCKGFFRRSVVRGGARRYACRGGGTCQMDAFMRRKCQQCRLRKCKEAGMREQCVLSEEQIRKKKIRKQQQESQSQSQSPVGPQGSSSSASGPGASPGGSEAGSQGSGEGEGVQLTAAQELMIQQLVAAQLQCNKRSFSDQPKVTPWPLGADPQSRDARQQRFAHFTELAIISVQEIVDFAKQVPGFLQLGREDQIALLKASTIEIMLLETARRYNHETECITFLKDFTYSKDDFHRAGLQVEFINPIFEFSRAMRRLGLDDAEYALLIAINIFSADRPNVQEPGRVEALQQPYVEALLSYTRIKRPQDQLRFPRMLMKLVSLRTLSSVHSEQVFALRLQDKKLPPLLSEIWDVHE
hcDAF12 ag = H. contortus DAF-12 receptor agonists, confirmation, cell-based, luminescence, HEK293, lit1-tk-luc, triplicate. shares compounds with hcDAF-12 act. HEK293 hcDAF-12 lit1-tk-luc reporter; % of Δ7-dafachronic acid response. activation, % at 6.8 µM. hit rate 61% among 3,400;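 active = mean activation across triplicate tests above the threshold derived from the earlier primary screen, cut at about 5.5% in these data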
Large screens that a line does not name were inactive (follow-up assays come after a bar, where shown). In the library only some 4.2% were active in any assay of this set; here they are far more common.

CCOC(=O)c1cn2nc(N3CCCCC3)ccc2n1	none
Cc1cc(C)nc(NC(=S)Nc2ccc(F)cc2F)c1	none
O=C(C1CCCN1S(=O)(=O)c1ccc(Br)s1)N1CCN(c2ccccc2)CC1 (stereo unspecified)	none
Cc1csc(NC(=O)c2ccccc2[N+](=O)[O-])n1	none
COC(=O)Nc1nc2ccc(SC(C)C)cc2[nH]1	none
O=C(NCCc1c[nH]c2ccccc12)OCc1cn(Cc2cccc(Cl)c2)nn1	hcDAF-12 act 6.6 | LXR ag inactive | hcDAF12 ag inactive
Cc1ccc(-c2nnc3n2N=C(c2ccc(-c4ccccc4)cc2)CS3)cc1	none
O=C(NC1CCCCC1)O[C@H]1CC[C@@]23CCCN2C(=O)CCC[C@H]3C1	none (no result: SMARCA2 activ, DAX1 inh)
Cc1occc1C(=O)N/N=C/c1ccc(N(C)C)cc1	hcDAF-12 act 7.3 | LXR ag inactive | hcDAF12 ag 7.2
C=CCc1cc(Cl)ccc1OCCOCCNCCOC	none
CCn1c2ccccc2c2cc(NC(=O)COC(=O)c3cccc(OC)c3)ccc21	none
Cc1ccc(/C(O)=C2\C(=O)C(=O)N(Cc3cccnc3)C2c2ccccc2[N+](=O)[O-])cc1 (stereo unspecified)	hcDAF-12 act 9.7, ssDAF-12 act 1.7, hgDAF-12 ag 13.2 | LXR ag inactive | hcDAF12 ag 6.8
C[C@H]1COc2c3ccc(I)cc3nn21	none
CCOC(=O)N1N=C(c2ccc(OC)cc2)CC1(O)C(F)(F)F (stereo unspecified)	hcDAF-12 act 7.9, ssDAF-12 act 1.8, DAX1 inh 4.1 | LXR ag inactive | hcDAF12 ag 6.4
O=C(Nc1ccc(Br)cc1)Nc1ccccc1Cl	hcDAF-12 act 7.7 | LXR ag inactive | hcDAF12 ag inactive
COC(=O)c1sc(NC(=O)c2oc3ccccc3c2C)nc1C	hcDAF-12 act 8.2 | LXR ag inactive | hcDAF12 ag inactive
COc1ccc(Cl)cc1NC(=O)c1cc(C2CC2)on1	hcDAF-12 act 7.6 (no result: SMARCA2 activ, DAX1 inh) | LXR ag inactive | hcDAF12 ag inactive
O=C(CCc1ccccc1)N[C@H]1[C@@H](OC(=O)c2ccco2)CCC[C@]12C(=O)N(Cc1ccccc1)c1ccccc12	none
C/C(=N\Nc1nc2ccccc2s1)c1cccs1	hcDAF-12 act 18.1, ssDAF-12 act 1.4, hgDAF-12 ag 12.3 | LXR ag inactive | hcDAF12 ag 23.0
Nc1ccc(N=Nc2ccccc2)c2cccnc12	hcDAF-12 act 7.4 | LXR ag inactive | hcDAF12 ag 9.5
O=C(CC[C@H]1O[C@@H](n2ccc(=O)[nH]c2=O)[C@H](O)[C@@H]1O)N[C@H](Cc1ccccc1)C(=O)NC1CCCCC1	none
CC(=O)Nc1sc2c(c1-c1nc3ccccc3s1)CNC2	hcDAF-12 act 16, ssDAF-12 act 1.6 (no result: SMARCA2 activ, DAX1 inh) | LXR ag inactive | hcDAF12 ag 9.8
N#CCC[C@@H]1CC[C@]2(CCCN(Cc3ccc(Cl)cc3)C2)O1	none
O=C(/C=C1\C(=O)Nc2ccccc21)/C=C1\C(=O)Nc2ccccc21	hcDAF-12 act 11 | LXR ag inactive | hcDAF12 ag inactive
Cc1csc(NC(=O)C2COc3ccccc3O2)n1 (stereo unspecified)	hcDAF-12 act 7.0 | LXR ag inactive | hcDAF12 ag inactive
O=C(NCCc1cccc(Cl)c1)c1cc([N+](=O)[O-])ccc1Cl	hcDAF-12 act 6.7 | LXR ag inactive | hcDAF12 ag inactive
CC(C)CN1CCN(Cc2cc3ccccc3[nH]2)CC1CCO (stereo unspecified)	none
COc1ccc2c(c1)C(C)(Cc1ccc(C(=O)c3ccccc3)cc1)C(=O)N2 (stereo unspecified)	none
CC(C)[C@H](N)C(=O)OCC(CO)OCn1cnc2c(=O)[nH]c(N)nc21 (stereo partly specified)	none
O=C(CSc1ncnc2scc(-c3ccc(Cl)cc3)c12)Nc1ccccc1-c1ccccc1	none
Cc1cc(C)n(-c2ncnc3sc4c(c23)CCCC4)n1	hcDAF-12 act 7.4 | LXR ag inactive | hcDAF12 ag inactive
Cc1ccc(-c2nc3cc(C)c(Br)c(C)n3c2CC2CCCCC2)cc1	hcDAF-12 act 7.7, ssDAF-12 act 1.7 | LXR ag inactive | hcDAF12 ag inactive
O=C(O)[C@H](Cc1ccccc1)NC(=O)[C@H]1O[C@@H](n2ccc(=O)[nH]c2=O)[C@H](O)[C@@H]1O	none
COc1cc(OC)cc(-c2nc3cc(C)ccc3o2)c1	hcDAF-12 act 17.3, ssDAF-12 act 2.3, DAX1 inh 3.8 | LXR ag inactive | hcDAF12 ag 12.6
COc1ccccc1C(=O)NNC(=O)c1ccc(O)cc1	none
COc1ccc(NC(=O)c2ccccc2C)cc1	none
COc1c(Cl)cccc1-c1cn2ccccc2n1	hcDAF-12 act 7.3, hgDAF-12 ag 13 | LXR ag inactive | hcDAF12 ag 7.7
CCCCCN1C(=O)/C(=C/c2c(N3CCc4ccccc4C3)nc3ccccn3c2=O)SC1=S	hcDAF-12 act 6.8 | LXR ag inactive | hcDAF12 ag inactive
COc1ccc(NC(=O)COC(=O)Cn2cnc3ccccc3c2=O)c(OC)c1	none
CC(C)[C@H](NC(=O)OCc1ccccc1)C(=O)OCC(=O)N1CCN(c2ccc(F)cc2)CC1	none
COc1ccccc1N1C(=O)C(Cl)=C(Nc2ccccc2O)C1=O	hcDAF-12 act 7.1, ssDAF-12 act 1.5 | LXR ag inactive | hcDAF12 ag inactive
COCCNC(=S)Nc1ccc(Cl)c(Cl)c1	none
COc1cccc(C(O)c2ncc(-c3ccc(C(F)(F)F)cc3)[nH]2)c1 (stereo unspecified)	none
COc1ccc(CNC(=O)c2cc(-c3ccc(OC)c(OC)c3)on2)cc1	none
COc1ccccc1C(=O)NNC(=O)c1ccc(F)cc1	hcDAF-12 act 9.3 | LXR ag inactive | hcDAF12 ag 6.8
